Assay outcomes: PubChem, National Center for Advancing Translational Sciences (NCATS)
GRP78 ERSR act – induces the endoplasmic reticulum stress response in human glioma cells; U87-MG GRP78 promoter luciferase reporter, 16 h; Potency, µM, for inactives: top-dose activation, most hits filed as activators; 0.02% of 420,000 active; AID 602332; active = well fitted activation curve with a large enough effect; inconclusive = small, poorly fitted or top-dose-only effect; inactive = no such curve, though single readings can be large or run the other way; note: potency is the fitted concentration of half-maximal effect; series mostly up to about 76 µM; % of control where 0% means no effect; nearly all actives have a fitted effect of over 35% in size
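Stably transfected U87-MG human glioma cells carrying a GRP78-based luminescent sensor were seeded at 1000 cells/well, pin-dosed with compounds and incubated 16 h. Luciferase reagent was then added, and end-point luminescence was read after 10 min at room temperature.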
TRHR agonist – activates the human TRH receptor | TRHR cells, calcium flux fluo-8, FDSS agonist mode | activation, % at 2 µM | 0.18% of 360,000 active; in the data active = activation above about 30%; note: 0% is about no effect
Target sequence (P34981 whole entry, looked up): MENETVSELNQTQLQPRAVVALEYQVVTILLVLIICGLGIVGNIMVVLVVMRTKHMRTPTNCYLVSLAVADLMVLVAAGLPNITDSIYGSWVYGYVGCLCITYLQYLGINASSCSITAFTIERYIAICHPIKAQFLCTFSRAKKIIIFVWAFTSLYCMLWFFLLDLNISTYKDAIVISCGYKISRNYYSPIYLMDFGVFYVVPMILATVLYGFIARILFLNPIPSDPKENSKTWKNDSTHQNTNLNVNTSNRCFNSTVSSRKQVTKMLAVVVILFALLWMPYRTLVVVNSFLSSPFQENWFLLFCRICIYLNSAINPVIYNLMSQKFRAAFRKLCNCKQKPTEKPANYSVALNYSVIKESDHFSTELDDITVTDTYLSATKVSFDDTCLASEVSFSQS
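In this calcium-flux screen, cells bearing human TRHR are dye-loaded with fluo-8, baselined for 10 cycles, then exposed to library compounds; positive kinetic calcium responses during the agonist phase mark hits, with TRH as control.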
TRPML1 blocker – inhibitors of human TRPML1 channel; TRPML1-inducible cells, Ca2+ dye fluorescence, FDSS; stronger effect = lower value; inhibition of EC80 agonist-evoked calcium signal; 0.02% of 390,000 active; AID 624415; activity change, negative = inhibition, % (no concentration beside the values); Q9GZU1; in the data active = activity change below about -50%; inconclusive = between about -30% and that limit;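 note: stimulus is agonist 54-4 at its EC80 concentration; % is set by controls: 0 for no effect and ±100 for the full control effect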
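Calcium fluorescence in TRPML1-DL cells induced overnight with Tet: a 110 s read after compound pin addition, then a 110 s antagonist read after challenge with 54-4 at 4 uM final (EC80).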
TRPML1 agonist – agonists of human TRPML1 channel; Q9GZU1; TRPML1-expressing cells, Ca2+ dye fluorescence, FDSS; activation, % (concentration not given with the values); 0.12% of 410,000 active; in the data active = activation above about 50%; inconclusive = mostly about 30% to 49%; note: 0% is about no effect
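Kinetic FDSS Ca2+ read in Tet-induced TRPML1-DL cells (ABD Ca8 dye plus quencher, 45-90 min RT loading): baseline, then compound, then 110 s agonist window; EC80 agonist 54-4 at 4uM final added afterwards for a 110 s antagonist window.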
TRHR enhancer – TRH receptor (human) allosteric enhancement. P34981. TRHR cells, fluo-8 calcium fluorescence, EC20 TRH enhancement. enhancement, % at 2 µM. 0.66% of 360,000 active. AID 493056; in the data active = enhancement above about 30%; note: 0% is about no effect
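TRHR-expressing cells loaded with fluo-8 calcium dye were read kinetically (ex 480/em 530) during compound addition, then stimulated with an EC20 of TRH (10 nM final). Enhancement of the Gq-mediated intracellular calcium response was scored.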
* = called active by the depositor; ? = inconclusive; · = no result given. In the library only some 0.8% were active in any assay of this set; here they are far more common.

SMILES	GRP78 ERSR act	TRHR agonist	TRPML1 blocker	TRPML1 agonist	TRHR enhancer
CCn1nc(C)cc1C(=O)NCC1Cc2cc(C)cc(-c3ccccc3C(=O)OC)c2O1 (configuration not stated)	-3%	·	·	·	·
O=C(OCn1nnc2ccccc2c1=O)c1ccc(Br)o1	-2%	-1	14	-1	33*
O=C(CSc1ccc(-c2ccccn2)nn1)NCc1ccc(Cl)cc1	-7%	-1	3	1	32*
O=C(COC(=O)CNC(=O)c1cccc([N+](=O)[O-])c1)Nc1nc2ccccc2s1	-3%	0	2	1	-3
O=C(c1ccncc1)N1CCC2(CCC(CNC(=O)C3(N4CCOCC4)CCCCC3)O2)CC1 (configuration not stated)	-4%	·	·	·	·
COc1ccc(Nc2nc(C#N)nc(NC3CCCC3)n2)cc1	·	-3	·	·	-1
CNC(=O)c1sccc1SCc1ccc(Cl)cc1Cl	-2%	-1	8	2	33*
O=[S+]([O-])(c1ccc2c(c1)OCCO2)N1CCN([S+](=O)([O-])c2c(O)cc(F)cc2F)CC1	·	2	·	·	-6
CCN(CC)c1ccc2cc(-c3nc4ccccc4n3C)c(=O)oc2c1	1%	144*	14	61*	31*
COc1ccc(/C=C2\SC(=S)N(CCC(=O)N3CCCCC3)C2=O)cc1	-17%	0	-15	0	11
COc1ccc(-c2cc(C)no2)cc1S(=O)(=O)N1CCOc2ccccc21	-3%	1	0	0	3
CCOC(=O)c1c(NC(=O)COC)sc(C)c1C	-1%	0	0	-1	-5
Nc1cc(S(=O)(=O)N2CCCCC2)ccc1N1CCCCC1	1%	0	-11	1	0
CC(=O)N1CCC[C@H]1C(=O)NCC1Cc2cc(C)cc(-c3ccc(Cl)cc3)c2O1 (some centres not stated)	-1%	·	·	·	·
COc1ccccc1NC(=O)CN1CCN(C(=O)C2CCCO2)CC1 (configuration not stated)	-2%	0	-15	1	32*
CCn1c(C(=O)N2CCCC(C(=O)N3CCN(c4ccccc4)CC3)C2)cc2sccc21 (configuration not stated)	-3%	0	?	61*	-4
O=C(Nc1cccc(Cl)c1)Nc1ccon1	0%	1	11	3	39*
CC(C)NC(=O)CCCc1c[nH]c2ccccc12	-6%	0	10	2	33*
CC(=O)Nc1sc2c(c1-c1nc3ccccc3s1)CCN(C(C)C)C2	-7%	130*	19	10	-4
COc1ccccc1-c1ccnc(-n2ncc(C(=O)NCc3cccc(C)n3)c2C)n1	-1%	·	·	·	·
Clc1ccccc1N1CCN(c2ncnc3c2c(-c2ccccc2)cn3-c2ccccc2)CC1	-1%	0	-3	59*	-5
CC(=O)Nc1ccccc1-c1nc(CNC(=O)c2cccc(-n3cccn3)c2)c(C)o1	-2%	·	·	·	·
NNC(=O)C=C1CCN(c2ncc(C(F)(F)F)cc2Cl)CC1	-4%	0	-7	0	2
C/C(=N\NC(=O)c1c(Br)c(C)nn1C)c1ccc(NC(=O)c2ccoc2C)cc1	-2%	0	1	0	-6
O=C1C(C=Nc2ccccc2O)=C(O)c2ccccc21	3%	-1	7	1	-1
SMILES	GRP78 ERSR act	TRHR agonist	TRPML1 blocker	TRPML1 agonist	TRHR enhancer
COc1ccc(NC(=O)c2cn3c4c(ccc(Cl)c4c2=O)OC(C)C3)cc1OC (configuration not stated)	-2%	-1	3	1	50*
Cc1ccc2cc(CN(CC3CCCO3)C(=S)NCc3ccco3)c(=O)[nH]c2c1C (configuration not stated)	-3%	1	4	2	34*
CCN(CC)c1ccc2nc3c(=O)n(C)c(=O)n(C)c3nc2c1	·	68*	29	?	4
CCC1CN(CCNC(=O)c2ccc(N3CCOCC3)cc2)Cc2cc(OC)ccc2O1 (configuration not stated)	1%	·	·	·	·
CCOc1ccc(-n2c(CCC(=O)O)ccc2-c2ccc(Br)cc2)cc1	·	0	-8	3	33*
Cc1noc(C)c1COc1ccc(C(=O)NNC(=O)c2ccccc2)cc1	-2%	0	-12	-1	5
CCc1nnc(NS(=O)(=O)c2ccc(NC(=S)NC(=O)c3ccc(Br)cc3)cc2)s1	4%	0	-11	1	35*
